# Assay results as given in PubChem BioAssay (EPA / NIEHS).
# Inconclusive results are not listed. A structure can be active in one record and inactive in another. Calls of active or inactive are those of the source. How the source made its calls, unless noted: active means hit-call score of the fitted dose curve at least 0.9, where 1 is the maximum; inactive means score below 0.9.
# Experiments:
# [1] = target: Myc proto-oncogene protein (Homo sapiens) (UniProt P01106); assay: ATG_Myc_CIS: Attagene CIS-FACTORIAL HepG2 Assay for human Myelocytomatosis (Myc) Proto-Oncogene Transcription Factor (AID 2282990); settings: HepG2, Attagene cis-reporter transcription factor activity; actives raise or lower the signal
# Chain of Myc proto-oncogene protein (Homo sapiens) (P01106 whole entry, looked up): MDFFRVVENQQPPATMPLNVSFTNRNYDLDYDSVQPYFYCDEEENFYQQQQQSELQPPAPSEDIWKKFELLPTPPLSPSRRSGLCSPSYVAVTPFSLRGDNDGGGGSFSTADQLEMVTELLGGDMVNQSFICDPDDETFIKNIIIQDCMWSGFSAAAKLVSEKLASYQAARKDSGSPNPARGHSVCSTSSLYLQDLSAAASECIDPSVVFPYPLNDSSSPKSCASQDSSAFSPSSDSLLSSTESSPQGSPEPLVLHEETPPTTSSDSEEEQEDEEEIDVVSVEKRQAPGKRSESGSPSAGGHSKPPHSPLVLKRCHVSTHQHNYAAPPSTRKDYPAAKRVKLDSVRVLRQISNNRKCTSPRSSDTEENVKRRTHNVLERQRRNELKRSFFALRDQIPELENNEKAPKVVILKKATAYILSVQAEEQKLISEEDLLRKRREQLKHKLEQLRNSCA
# How it was run: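 HepG2 cells transiently transfected with multiple cis-promoter-driven reporter transcription units, so endogenous TF activity is read. After 24 h compound exposure, reporter mRNA was quantified by RT-PCR, 6-FAM labelling, HpaI digestion and capillary electrophoresis; bidirectional fit versus DMSO.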
# [2] = ATG_NRF2_ARE_CIS: Attagene CIS-FACTORIAL HepG2 Assay for human Nuclear Factor Erythroid 2 Related Factor 2 (NFR2) response to Antioxidant Response Elements (ARE) (AID 2282992); settings: HepG2 Attagene ARE/NRF2 reporter, transcription factor activity; actives raise or lower the signal;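 on AC50: reporter mRNA level measured by RT-PCR and capillary electrophoresis fluorescence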
# How it was run: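 Readout: reporter mRNA quantified by RT-PCR plus FAM-labelled primer extension, HpaI digestion and capillary electrophoresis, 24 h after dosing transfected HepG2 cells. Gain or loss of signal is fitted bidirectionally against DMSO baseline.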
# [3] = BSK_3C_TissueFactor: BioMAP Diversity Plus: 3C Assay for Tissue Factor Biomarker Activity (AID 2282997); settings: BioMAP 3C HUVEC, tissue factor biomarker readout; actives raise or lower the signal
# How it was run: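 Tissue factor on primary human umbilical vein endothelium was read by ELISA 24 h after dosing, gain or loss relative to DMSO. Cytotoxicity ran alongside via SRB (0.1%, TCA-fixed, 560 nm).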
# [4] = BSK_3C_uPAR: BioMAP Diversity Plus: 3C Assay for Urokinase-type plasminogen activator receptor (uPAR) Biomarker Activity (AID 2282998); settings: BioMAP 3C HUVEC, uPAR biomarker ELISA; actives raise or lower the signal
# How it was run: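 ELISA readout of uPAR on human vascular endothelium (umbilical vein primary cells), taken 24 h after chemical dosing. Increases and decreases are both fitted relative to DMSO vehicle.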
# [5] = BSK_3C_VCAM1: BioMAP Diversity Plus: 3C Assay for Vascular cell adhesion molecule 1 (VCAM1) Biomarker Activity (AID 2282999); settings: BioMAP 3C HUVEC, VCAM1 ELISA, cytokine-stimulated; actives raise or lower the signal
# How it was run: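 Vascular primary endothelium (human umbilical vein) was exposed to chemicals and assayed 24 h later. VCAM-1 levels came from ELISA, with DMSO serving as baseline for bidirectional fitting.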
# [6] = BSK_4H_Eotaxin3: BioMAP Diversity Plus: 4H Assay for Eotaxin 3 Biomarker Activity (AID 2283000); settings: primary human endothelial cells (HUVEC); actives raise or lower the signal;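 on outcome: CCL26 protein level quantified by ELISA in parallel with SRB cytotoxicity check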
# How it was run: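 Human umbilical vein endothelial cells (BSK_4H system) dosed with test chemical; Eotaxin-3 (CCL26) measured by ELISA 24 h after dosing. Bidirectional curve fitting relative to DMSO negative control as baseline.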
# [7] = target: human Peroxisome Proliferator-activated Receptor alpha (PPARa), PPARA (gene 5465) (UniProt Q07869); assay: ATG_PPARa_TRANS: Attagene TRANS-FACTORIAL HepG2 Assay for human Peroxisome Proliferator-activated Receptor alpha (PPARa) (AID 2283001; active means hit-call score of the fitted dose curve at least 0.9, where 1 is the maximum;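 on AC50: potency for gain of reporter signal over DMSO so agonist or activator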)
# Chain of human Peroxisome Proliferator-activated Receptor alpha (PPARa), PPARA (gene 5465) (Q07869 whole entry, looked up): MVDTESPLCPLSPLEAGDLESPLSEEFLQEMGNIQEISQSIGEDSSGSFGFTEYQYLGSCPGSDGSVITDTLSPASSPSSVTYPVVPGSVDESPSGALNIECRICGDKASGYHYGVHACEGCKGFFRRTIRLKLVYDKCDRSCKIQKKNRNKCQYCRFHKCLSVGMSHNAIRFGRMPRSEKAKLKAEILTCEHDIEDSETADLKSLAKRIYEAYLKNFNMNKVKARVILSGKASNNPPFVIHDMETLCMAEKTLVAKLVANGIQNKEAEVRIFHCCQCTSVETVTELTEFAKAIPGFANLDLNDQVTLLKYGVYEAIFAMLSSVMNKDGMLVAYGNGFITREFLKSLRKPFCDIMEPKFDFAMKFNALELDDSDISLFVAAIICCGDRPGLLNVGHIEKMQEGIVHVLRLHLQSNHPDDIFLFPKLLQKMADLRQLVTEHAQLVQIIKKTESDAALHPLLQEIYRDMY
# How it was run: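 Cells (HepG2) are transfected with multiple reporter transcription units, exposed to chemical for 24 h, then total RNA is reverse-transcribed and amplified. Labelled products are quantified by capillary electrophoresis; induction is referenced to DMSO.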
# [8] = read-out: Intercellular Adhesion Molecule 1 (ICAM1), ICAM1 (gene 3383); assay: BSK_3C_ICAM1: BioMAP Diversity Plus: 3C Assay for Intercellular Adhesion Molecule 1 (ICAM1) Biomarker Activity (AID 2283003); settings: primary human endothelial cells (HUVEC); actives raise or lower the signal
# How it was run: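 Chemicals are dosed onto primary human umbilical vein endothelium (3C system). After 24 h, ICAM-1 is measured by ELISA, and responses are fitted bidirectionally relative to DMSO.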
# [9] = target: human Retinoic Acid Receptor beta (RARb), RARB (gene 5915) (UniProt P10826); assay: ATG_RARb_TRANS: Attagene TRANS-FACTORIAL HepG2 Assay for human Retinoic Acid Receptor beta (AID 2283004; active means hit-call score of the fitted dose curve at least 0.9, where 1 is the maximum)
# Chain of human Retinoic Acid Receptor beta (RARb), RARB (gene 5915) (P10826 whole entry, looked up, the tested form may be a part): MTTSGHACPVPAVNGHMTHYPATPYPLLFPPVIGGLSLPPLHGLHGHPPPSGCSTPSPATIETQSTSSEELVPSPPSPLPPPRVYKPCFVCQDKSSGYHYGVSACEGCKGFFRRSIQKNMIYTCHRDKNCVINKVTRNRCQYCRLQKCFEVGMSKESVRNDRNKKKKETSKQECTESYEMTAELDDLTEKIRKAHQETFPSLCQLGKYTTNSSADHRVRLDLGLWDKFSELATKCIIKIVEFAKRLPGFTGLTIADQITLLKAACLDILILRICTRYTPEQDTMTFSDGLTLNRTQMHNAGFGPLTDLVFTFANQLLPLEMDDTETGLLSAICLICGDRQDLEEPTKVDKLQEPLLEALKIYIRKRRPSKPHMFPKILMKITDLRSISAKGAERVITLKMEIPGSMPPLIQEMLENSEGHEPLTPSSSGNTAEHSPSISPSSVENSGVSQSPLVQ
# How it was run: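 Induction of reporter mRNA from a chimeric RARb-Gal4 construct was measured by RT-PCR, FAM labelling, HpaI digestion and capillary electrophoresis. Measurements followed 24 h compound treatment of transiently transfected human HepG2 liver cells, with DMSO as baseline.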
# [10] = BSK_3C_Proliferation: Cell Proliferation Assessment in the BioMAP Diversity Plus: 3C Assay (AID 2283006); settings: primary human endothelial cells (HUVEC)
# How it was run: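 Cells (human umbilical vein endothelial, sub-confluent) receive test chemical; after 48 h they are fixed in 10% trichloroacetic acid, stained with 0.1% SRB and read at 560 nm. Activity is referenced to DMSO, fitting increases and decreases.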
# [11] = target: Peroxisome proliferator-activated receptor gamma (Homo sapiens) (UniProt P37231); assay: ATG_PPARg_TRANS: Attagene TRANS-FACTORIAL HepG2 Assay for human Peroxisome Proliferator-activated Receptor-gamma (PPARg) (AID 2283007; active means hit-call score of the fitted dose curve at least 0.9, where 1 is the maximum)
# Chain of Peroxisome proliferator-activated receptor gamma (Homo sapiens) (P37231 whole entry, looked up, the tested form may be a part): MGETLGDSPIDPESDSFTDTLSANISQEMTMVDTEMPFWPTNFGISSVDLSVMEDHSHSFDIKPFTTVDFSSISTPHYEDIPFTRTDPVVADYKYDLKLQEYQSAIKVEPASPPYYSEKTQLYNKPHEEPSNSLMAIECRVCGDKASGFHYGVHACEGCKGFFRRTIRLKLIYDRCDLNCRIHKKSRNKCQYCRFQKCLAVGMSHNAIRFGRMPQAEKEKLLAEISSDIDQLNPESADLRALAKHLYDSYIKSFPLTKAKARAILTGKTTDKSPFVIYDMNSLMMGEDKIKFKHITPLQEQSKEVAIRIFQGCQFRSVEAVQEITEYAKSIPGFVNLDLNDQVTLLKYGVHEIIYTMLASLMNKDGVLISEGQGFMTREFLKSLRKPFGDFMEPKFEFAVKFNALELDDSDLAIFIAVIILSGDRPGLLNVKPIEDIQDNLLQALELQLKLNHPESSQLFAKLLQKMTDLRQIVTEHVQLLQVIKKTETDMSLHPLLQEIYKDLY
# How it was run: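 Chimeric NR-Gal4 transactivation is measured in transiently transfected HepG2 cells by reporter mRNA induction at 24 h. Detection uses RT-PCR with fluorescent labelling and capillary electrophoresis; DMSO defines baseline.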
# [12] = target: Nuclear receptor subfamily 1 group I member 2 (Homo sapiens) (UniProt O75469); assay: ATG_PXR_TRANS: Attagene TRANS-FACTORIAL HepG2 Assay for human Pregnane X Receptor (PXR) (AID 2283008; active means hit-call score of the fitted dose curve at least 0.9, where 1 is the maximum)
# Chain of Nuclear receptor subfamily 1 group I member 2 (Homo sapiens) (O75469 whole entry, looked up, the tested form may be a part): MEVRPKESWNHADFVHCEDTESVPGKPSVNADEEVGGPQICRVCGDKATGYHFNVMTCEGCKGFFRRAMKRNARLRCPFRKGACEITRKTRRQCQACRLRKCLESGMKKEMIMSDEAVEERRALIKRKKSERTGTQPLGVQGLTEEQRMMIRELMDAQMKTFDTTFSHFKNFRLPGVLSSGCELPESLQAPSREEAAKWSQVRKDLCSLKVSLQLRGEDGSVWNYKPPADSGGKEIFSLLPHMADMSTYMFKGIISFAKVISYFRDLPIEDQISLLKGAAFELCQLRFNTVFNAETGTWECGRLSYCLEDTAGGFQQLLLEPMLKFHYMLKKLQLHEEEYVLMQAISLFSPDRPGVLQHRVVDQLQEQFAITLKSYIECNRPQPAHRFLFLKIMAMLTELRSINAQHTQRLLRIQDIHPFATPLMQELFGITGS
# How it was run: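 Trans-factorial format: exogenous NR-Gal4 fusion activity, not endogenous factor, in transfected human HepG2 liver cells. After 24 h dosing, RNA isolated, reverse-transcribed, amplified and resolved by capillary electrophoresis; induction scored versus DMSO.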
# [13] = target: human RAR-related Orphan Receptor beta (RORb), RORB (gene 6096) (UniProt Q92753); assay: ATG_RORb_TRANS: Attagene TRANS-FACTORIAL HepG2 Assay for human RAR-related Orphan Receptor beta (RORb) (AID 2283010; active means hit-call score of the fitted dose curve at least 0.9, where 1 is the maximum)
# Chain of human RAR-related Orphan Receptor beta (RORb), RORB (gene 6096) (Q92753 whole entry, looked up, the tested form may be a part): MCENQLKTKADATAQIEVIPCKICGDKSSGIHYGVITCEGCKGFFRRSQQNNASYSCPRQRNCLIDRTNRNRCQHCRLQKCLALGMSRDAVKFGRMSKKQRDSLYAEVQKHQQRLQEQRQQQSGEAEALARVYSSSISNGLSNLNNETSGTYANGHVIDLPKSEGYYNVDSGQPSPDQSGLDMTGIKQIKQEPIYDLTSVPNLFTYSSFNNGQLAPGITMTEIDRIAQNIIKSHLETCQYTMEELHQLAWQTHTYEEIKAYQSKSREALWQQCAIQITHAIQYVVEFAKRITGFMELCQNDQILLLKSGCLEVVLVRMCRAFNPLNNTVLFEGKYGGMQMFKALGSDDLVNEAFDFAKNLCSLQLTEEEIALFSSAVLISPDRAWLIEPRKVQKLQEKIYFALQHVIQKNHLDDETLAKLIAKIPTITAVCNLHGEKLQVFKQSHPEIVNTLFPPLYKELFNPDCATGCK
# How it was run: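 Transfect HepG2 with multiple GAL4-UAS reporter transcription units; dose chemicals for 24 h; isolate RNA, reverse-transcribe and PCR-amplify reporter sequences; label, digest and resolve fragments by capillary electrophoresis; fit increases relative to DMSO.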
# [14] = ATG_Oct_MLP_CIS: Attagene CIS-FACTORIAL HepG2 Assay for human Octamer-Binding Transcription Factor (Oct) (AID 2282993); settings: HepG2 Attagene cis-factorial Oct reporter, mRNA; actives raise or lower the signal
# How it was run: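 Transient MRTU transfection of HepG2 → 24 h compound treatment → RNA isolation, reverse transcription, PCR → 6-FAM primer extension, HpaI digest → capillary electrophoresis. Activity fitted both directions against DMSO.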
# [15] = ATG_NF_kB_CIS: Attagene CIS-FACTORIAL HepG2 Assay for human Nuclear Factor Kappa B (NF-kB) (AID 2282991); settings: HepG2 Attagene cis-factorial NF-kB reporter mRNA; actives raise or lower the signal
# How it was run: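 DMSO served as negative control and baseline for bidirectional curve fitting. Transiently transfected HepG2 cells were dosed for 24 h, then reporter transcripts were measured by RT-PCR with capillary electrophoresis detection.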
# [16] = target: Cellular tumor antigen p53 (Homo sapiens) (UniProt P04637); assay: ATG_p53_CIS: Attagene CIS-FACTORIAL HepG2 Assay for human p53 Transcription Factor (AID 2282994); settings: HepG2 p53 cis-element reporter, Attagene mRNA; actives raise or lower the signal
# Chain of Cellular tumor antigen p53 (Homo sapiens) (P04637 whole entry, looked up): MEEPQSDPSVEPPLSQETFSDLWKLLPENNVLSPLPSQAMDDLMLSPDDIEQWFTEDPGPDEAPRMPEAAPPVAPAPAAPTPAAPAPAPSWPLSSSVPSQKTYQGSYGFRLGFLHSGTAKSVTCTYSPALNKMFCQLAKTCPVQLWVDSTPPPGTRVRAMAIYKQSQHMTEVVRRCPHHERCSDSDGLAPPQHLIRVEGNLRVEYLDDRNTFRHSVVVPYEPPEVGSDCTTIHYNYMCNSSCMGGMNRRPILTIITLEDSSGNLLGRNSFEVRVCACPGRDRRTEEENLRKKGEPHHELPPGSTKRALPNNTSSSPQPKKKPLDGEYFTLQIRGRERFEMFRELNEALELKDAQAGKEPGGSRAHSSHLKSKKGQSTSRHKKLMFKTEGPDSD
# How it was run: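 Read-out: reporter mRNA by RT-PCR plus capillary electrophoresis with fluorescence detection. Human HepG2 liver cells carried transfected multi-reporter cis-element constructs, dosed 24 h. Gain or loss of signal fitted bidirectionally against DMSO control.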
# [17] = target: human Peroxisome Proliferator-activated Receptor delta (PPARd), PPARD (gene 5467) (UniProt Q03181); assay: ATG_PPARd_TRANS: Attagene TRANS-FACTORIAL HepG2 Assay for human Peroxisome Proliferator-activated Receptor delta (PPARd) (AID 2283002; active means hit-call score of the fitted dose curve at least 0.9, where 1 is the maximum)
# Chain of human Peroxisome Proliferator-activated Receptor delta (PPARd), PPARD (gene 5467) (Q03181 whole entry, looked up, the tested form may be a part): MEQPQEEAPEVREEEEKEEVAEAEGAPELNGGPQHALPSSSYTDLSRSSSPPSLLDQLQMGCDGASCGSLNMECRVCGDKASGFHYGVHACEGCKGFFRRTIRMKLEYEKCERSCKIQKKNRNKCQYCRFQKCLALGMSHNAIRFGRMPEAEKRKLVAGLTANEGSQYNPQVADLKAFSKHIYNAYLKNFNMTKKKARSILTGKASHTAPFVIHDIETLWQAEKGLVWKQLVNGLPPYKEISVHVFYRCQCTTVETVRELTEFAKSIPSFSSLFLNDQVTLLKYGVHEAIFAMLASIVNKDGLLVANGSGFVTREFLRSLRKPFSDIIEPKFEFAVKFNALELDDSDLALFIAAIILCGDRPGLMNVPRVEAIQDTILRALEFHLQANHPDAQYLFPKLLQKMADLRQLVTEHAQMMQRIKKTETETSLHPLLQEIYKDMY
# How it was run: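 HepG2 cells transiently transfected with multiplexed GAL4-UAS reporter units and exogenous chimeric NR-Gal4 proteins; 24 h compound exposure. Reporter mRNA measured by RT-PCR, 6-FAM labelling, HpaI digestion and capillary electrophoresis; gain of signal versus DMSO.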
# [18] = target: human Retinoic Acid Receptor gamma (RARg), RARG (gene 5916) (UniProt P13631); assay: ATG_RARg_TRANS: Attagene TRANS-FACTORIAL HepG2 Assay for human Retinoic Acid Receptor gamma (RARg) (AID 2283009; active means hit-call score of the fitted dose curve at least 0.9, where 1 is the maximum)
# Chain of human Retinoic Acid Receptor gamma (RARg), RARG (gene 5916) (P13631 whole entry, looked up, the tested form may be a part): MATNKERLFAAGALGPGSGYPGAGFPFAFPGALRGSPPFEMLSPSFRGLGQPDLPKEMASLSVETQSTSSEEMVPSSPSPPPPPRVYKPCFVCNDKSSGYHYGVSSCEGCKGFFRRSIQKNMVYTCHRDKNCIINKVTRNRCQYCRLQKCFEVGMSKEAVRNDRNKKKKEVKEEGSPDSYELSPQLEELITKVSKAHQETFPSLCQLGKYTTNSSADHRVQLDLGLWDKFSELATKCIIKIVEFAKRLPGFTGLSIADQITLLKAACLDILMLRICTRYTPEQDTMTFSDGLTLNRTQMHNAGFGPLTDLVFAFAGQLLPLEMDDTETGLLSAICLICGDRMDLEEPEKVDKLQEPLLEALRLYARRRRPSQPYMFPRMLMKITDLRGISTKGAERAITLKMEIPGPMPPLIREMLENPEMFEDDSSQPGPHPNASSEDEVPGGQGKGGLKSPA
# How it was run: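 TRANS format measured activity of exogenous NR-GAL4 fusion (RARg) in transfected HepG2 liver cells after 24 h dosing. Induced reporter RNA was detected by RT-PCR/capillary electrophoresis fluorescence, analysed in the positive direction against DMSO.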
# [19] = target: human RAR-related Orphan Receptor gamma (RORg), RORC (gene 6097) (UniProt P51449); assay: ATG_RORg_TRANS: Attagene TRANS-FACTORIAL HepG2 Assay for human RAR-related Orphan Receptor gamma (RORg) (AID 2283011; active means hit-call score of the fitted dose curve at least 0.9, where 1 is the maximum)
# Chain of human RAR-related Orphan Receptor gamma (RORg), RORC (gene 6097) (P51449 whole entry, looked up, the tested form may be a part): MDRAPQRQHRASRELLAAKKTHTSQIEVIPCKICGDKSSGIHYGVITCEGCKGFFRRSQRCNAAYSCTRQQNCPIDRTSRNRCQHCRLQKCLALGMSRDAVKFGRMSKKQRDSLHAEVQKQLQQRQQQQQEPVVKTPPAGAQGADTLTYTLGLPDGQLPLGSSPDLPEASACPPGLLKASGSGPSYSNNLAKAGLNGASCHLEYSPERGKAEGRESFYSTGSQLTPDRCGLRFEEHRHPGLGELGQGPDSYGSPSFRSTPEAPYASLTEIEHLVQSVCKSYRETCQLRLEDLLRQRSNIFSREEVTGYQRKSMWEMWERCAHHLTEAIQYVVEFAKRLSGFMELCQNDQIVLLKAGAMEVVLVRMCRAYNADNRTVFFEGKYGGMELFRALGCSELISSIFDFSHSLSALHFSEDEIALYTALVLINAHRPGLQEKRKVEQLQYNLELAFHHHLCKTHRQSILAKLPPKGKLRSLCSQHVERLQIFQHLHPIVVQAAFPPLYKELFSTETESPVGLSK
# How it was run: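 Reporter transcripts from a transfected RORg-GAL4 chimera in HepG2 cells were quantified 24 h after dosing by RT-PCR, 6-FAM labelling, HpaI digestion and capillary electrophoresis; increases over DMSO baseline were fitted.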
smiles,measurement,setting,value
C=CC(C)(O)CCC=C(C)C (configuration not stated),outcome,[1],inactive
same,outcome,[2],inactive
same,outcome,[3],inactive
same,outcome,[4],inactive
same,outcome,[5],inactive
same,AC50,[6],0.149 µM (active)
same,outcome,[6],inactive
same,outcome,[7],inactive
same,outcome,[8],inactive
same,outcome,[9],inactive
same,outcome,[10],inactive
same,outcome,[11],inactive
same,outcome,[12],inactive
same,outcome,[13],inactive
CCC(=O)OCCOc1ccccc1,outcome,[1],inactive
same,outcome,[2],inactive
same,outcome,[14],inactive
same,outcome,[7],inactive
same,outcome,[13],inactive
CC(C)C[C@H](NC(=O)OCC1c2ccccc2-c2ccccc21)C(=O)O,outcome,[15],inactive
same,AC50,[2],31.1 µM (active)
same,outcome,[16],inactive
same,AC50,[7],40 µM (active)
same,AC50,[11],23.1 µM (active)
same,AC50,[12],12.5 µM (active)
C=C(C)CNCC,outcome,[15],inactive
same,outcome,[2],inactive
same,outcome,[14],inactive
same,outcome,[16],inactive
same,outcome,[7],inactive
same,outcome,[17],inactive
same,AC50,[12],54.6 µM (active)
same,outcome,[18],inactive
Cc1ncc([N+](=O)[O-])n1CCO,outcome,[2],inactive
same,outcome,[14],inactive
same,outcome,[16],inactive
same,outcome,[7],inactive
same,outcome,[17],inactive
same,outcome,[9],inactive
same,outcome,[12],inactive
same,outcome,[19],inactive
CC(C)(C)c1ccc(C(=O)O)cc1,outcome,[2],inactive
same,outcome,[14],inactive
same,outcome,[11],inactive
same,outcome,[12],inactive
C=Cc1ccc(C)cc1,outcome,[15],inactive
same,outcome,[2],inactive
same,outcome,[14],inactive
same,outcome,[16],inactive
same,outcome,[11],inactive
same,outcome,[12],inactive
same,outcome,[19],inactive
C=C[Si]1(C)O[Si](C)(C=C)O[Si](C)(C=C)O[Si](C)(C=C)O1 (configuration not stated),AC50,[15],19.8 µM (active)
same,AC50,[2],12 µM (active)
same,outcome,[14],inactive
same,outcome,[16],inactive
same,outcome,[11],inactive
same,AC50,[12],4.48 µM (active)
BrCc1cccc(Oc2ccccc2)c1,outcome,[15],inactive
same,AC50,[2],58.4 µM (active)
same,outcome,[14],inactive
same,outcome,[7],inactive
same,AC50,[11],44.8 µM (active)
same,AC50,[12],43.3 µM (active)
O=C(Nc1ccc([N+](=O)[O-])cc1)Nc1ccc([N+](=O)[O-])cc1 (tested in a mixture with another compound),outcome,[15],inactive
same,outcome,[2],inactive
same,outcome,[14],inactive
same,outcome,[16],inactive
same,outcome,[7],inactive
same,outcome,[11],inactive
same,outcome,[12],inactive
same,outcome,[18],inactive
